Source: PubChem
Rows were chosen to be rich in hits. Some 2.4% of all compounds tested hit in one or more screens of this group.
D2 PAM-1 = potentiates the human D2 dopamine receptor allosterically; P14416; DiscoveRx D2 beta-arrestin cells, luminescence, 90 min; 100% = 57 uM dopamine signal; potentiation, % (concentration not given with the values); 0.23% of 360,000 active; AID 624464; in the data active = potentiation above about 50%
Target sequence (P14416 whole entry, looked up): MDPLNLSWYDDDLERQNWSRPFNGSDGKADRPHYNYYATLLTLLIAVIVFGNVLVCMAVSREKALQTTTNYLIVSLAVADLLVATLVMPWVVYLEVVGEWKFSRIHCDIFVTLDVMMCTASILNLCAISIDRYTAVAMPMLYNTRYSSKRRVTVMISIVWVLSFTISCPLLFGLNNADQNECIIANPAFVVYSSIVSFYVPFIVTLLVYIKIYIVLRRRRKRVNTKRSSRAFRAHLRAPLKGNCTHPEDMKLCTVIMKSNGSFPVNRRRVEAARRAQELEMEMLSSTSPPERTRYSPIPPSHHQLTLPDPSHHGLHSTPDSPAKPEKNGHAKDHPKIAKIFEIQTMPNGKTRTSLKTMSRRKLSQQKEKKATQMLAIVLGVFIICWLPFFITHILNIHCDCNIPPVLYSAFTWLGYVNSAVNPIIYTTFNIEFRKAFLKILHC
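PathHunter D2 cells, attached overnight at 37 deg C, received compound in DMSO plus dopamine at EC20 (50 nM final) for 90 min at 37 deg C. Beta-arrestin recruitment was read as luminescence after 1 h with detection reagent at ambient temperature.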
D2 ag-1 = agonists of human D2 dopamine receptor. HEK293 T-REx D2 cells, calcium flux agonist mode. P14416. activation, % at 2 µM. 0.53% of 340,000 active;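 active = activation over 3 SD above normal in the single-dose calcium agonist read, cut at about 30% in these data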; also: 0% is about no effect
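Tetracycline-induced HEK293 Trex cells with D2 receptor force-coupled to calcium signaling, plated overnight at 30 C and loaded with no-wash calcium dye. Calcium flux read kinetically for 180 s after compound addition; responses flag agonists.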
D2 antag = antagonists of human D2 dopamine receptor. P14416. inhibition, % at 10 µM. 2% of 340,000 active. HEK293 TREx D2 cells, calcium flux, dopamine EC80. AID 485344; in the data active = inhibition above about 30%; inactive = below that, where a call was filed; also: 0% is about no effect
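Measurement of antagonist activity uses fluorescent calcium dye in inducible HEK293 T-REx D2 cells: 10 s baseline, compound addition with 180 s read, EC80 dopamine addition with a further 180 s read.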
D2 PAM-2 = D2 dopamine receptor (human) potentiation; P14416; HEK293 T-REx D2, calcium flux, EC20 dopamine potentiation; potentiation, % at 10 µM; 0.34% of 340,000 active; AID 485347;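 active = potentiation over 3 SD above the plate norm, cut at about 30% in these data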; also: 0% is about no effect
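Potentiation of an EC20 dopamine calcium response measured kinetically over 180 s, after a preceding 180 s compound-only read flagging agonists. Cells: inducible Hek293 Trex D2 line, 4000/well, cultured overnight at 30 C before dye loading.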
B2AR arrestin = agonists driving beta-arrestin recruitment to human beta2-adrenergic receptor. 0.02% of 330,000 active. Potency, µM (titrated, usually from 46.1 µM), without a hit: at the top dose activation, usual class: activators. beta-arrestin recruitment to beta2AR, cell-based reporter. P07550; active = well fitted activation curve with a large enough effect;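 also: potency is read from the fitted curve at half-maximal effect; 0% = DMSO controls and full agonism = EC100 isoproterenol or metaproterenol; nearly all actives have a fitted effect of over 65% in size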
D2 ag-2 = activates the human D2 dopamine receptor. P14416. DiscoveRx PathHunter D2 beta-arrestin, luminescence, 90 min; 100% = 57 uM dopamine signal. activation, % (no concentration beside the values). 0.084% of 360,000 active. AID 624465; in the data active = activation above about 40%
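DiscoveRx PathHunter D2 beta-arrestin cells (2,100/well) attached overnight, then compound-stimulated 90 min at 37 C in HBSS/10 mM HEPES/0.1% Tween-20 buffer; beta-galactosidase complementation read by luminescence after 1 h at ambient temperature. Dopamine 57 uM final (EC100) as control.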
* hit, by the source's call; ? = inconclusive; . = no result given; ! = not confirmed by another sample.

SMILES	D2 PAM-1	D2 ag-1	D2 antag	D2 PAM-2	B2AR arrestin	D2 ag-2
CN(C1=NC(=O)C(CC(=O)Nc2ccc(Br)cc2)S1)c1ccc(O)cc1 (stereo not drawn)	-24	0	40*	-24	0%	0
CCC(C)C(=O)Nc1nnc(SCC(=O)Nc2ccc(F)cc2)s1 (stereo not drawn)	-5	0	0	-5	0%	0
COc1ccc(CNC(=O)C2CCC(=O)N(CCCN3CCCC3=O)C2)cc1 (stereo not drawn)	-27	1	-2	8	0%	-6
COc1cc(C(=O)O/N=C2\CCCc3c2ccc(OC)c3[N+](=O)[O-])cc(OC)c1OC	19	-1	1	13	0%	1
CC(=O)N1c2ccc(S(=O)(=O)N3CCCCCC3)cc2CC1C(=O)NCc1ccccc1 (stereo not drawn)	.	0	.	-2	.	.
COc1ccc(OCC(=O)Nc2c(C(=O)N(CCN(C)C)Cc3ccco3)oc3ccccc23)cc1	-30	1	-3	31*	0%	-4
COc1cc(C(=O)NC2CCCc3ccccc32)cc(OC)c1C (stereo not drawn)	-4	-3	55*	.	0%	1
COc1cc(CNc2ncnc3c2ncn3[C@H]2CN(Cc3ccncc3)C[C@@H](CO)O2)cc(OC)c1OC	1	.	.	.	.	-4
N#CC1=C(N)Nc2nc3ccccc3n2C1c1ccc(Cl)cc1 (stereo not drawn)	-3	0	5	0	-1%	2
COc1ccc(NC(=O)CSc2nnc3n2CCCCC3)cc1S(=O)(=O)N(C)C	-15	.	.	.	.	-2
COC(=O)CC(NS(=O)(=O)c1cccs1)c1ccccc1Cl (stereo not drawn)	-5	0	35*	-4	0%	-5
NS(=O)(=O)c1ccc(N2CCN(C(=O)C3COc4ccccc4O3)CC2)nc1 (stereo not drawn)	7	-1	35*	1	0%	-1
COc1cc(C)ccc1OCCSc1nnc(-c2cccs2)o1	.	-1	.	-10	.	.
COCCN1CCc2nc(SCC(=O)Nc3ccc(Br)cc3)[nH]c(=O)c2C1	.	1	.	3	.	.
CCCCC[n+]1ccn(-c2nc3ccccc3nc2[N-]S(=O)(=O)c2ccc(C)cc2)c1	-10	0	38*	-2	0%	-2
COc1ccc(CCN(Cc2cc3cc4c(cc3[nH]c2=O)OCO4)C(C)=O)cc1OC	.	-1	-11	11	-1%	.
COc1ccccc1N1CCN(CC(O)COc2cccc3ccccc23)CC1 (stereo not drawn)	-38	2	86*	-31	0%	-6
COc1cc(NC(=O)c2ccc(NC3=NC4CS(=O)(=O)CC4S3)cc2)cc(OC)c1 (stereo not drawn)	-6	-1	-4	6	-1%	-6
CCOc1cc(C#N)ccc1OCC(=O)N1CCc2ccccc2C1	1	.	8	.	0%	-1
Cc1ccc(-c2ccc([C@H]3[C@H]4C=CC[C@@H](C)[C@@H]4C(=O)N3Cc3ccccc3)c(F)c2)cc1	-9	1	33*	-4	0%	-6
Cc1ccc(NC(=O)N2CCN(c3ncccc3C(F)(F)F)CC2)cc1	-28	0	37*	-13	0%	-2
Cc1ccc(O)c(C=Nc2cc(C)ccc2O)c1	58*	.	.	.	8%	7
Fc1ccc(-n2cc(CNCCc3ccncc3)c(-c3ccccc3Cl)n2)cc1	-9	1	31*	-14	-1%	-3
c1ccc(-c2csc(=Nc3cccnc3)n2CC2CCCO2)cc1 (stereo not drawn)	-17	-1	30*	1	-1%	-2
COc1ccc(CCNCc2c(C(=O)O)c(C)n(Cc3c(F)cccc3Cl)c2C)cc1OC	.	-1	.	.	.	.
SMILES	D2 PAM-1	D2 ag-1	D2 antag	D2 PAM-2	B2AR arrestin	D2 ag-2
COCCCNC(=O)C1CCN(S(=O)(=O)c2c(C)noc2/C=C\c2ccc(OC)cc2)CC1	-26	1	9	-2	0%	0
COc1ccc(S(=O)(=O)N2CCCC2C(=O)Nc2ccc(C)cc2)cc1 (stereo not drawn)	-10	-1	-2	15	0%	-3
Cc1csc2nc(CSc3nncn3-c3ccccc3)c(Br)n12	-22	-2	8	26	0%	-3
COc1ccc(OCC(O)CN2CCN(Cc3ccc4c(c3)OCO4)CC2)cc1 (stereo not drawn)	-26	0	0	-14	0%	-1
CC(=O)c1cccc(NC(=O)[C@H]2O[C@@H]3OC(C)(C)O[C@@H]3[C@H]3OC(C)(C)O[C@H]32)c1	.	-1	.	3	.	.
Cc1cccc(NC(=O)CCCN2C(=O)c3ccccc3C2=O)n1	-12	2	34*	2	0%	-5
CC(C)CCSc1nc2c(c(=O)[nH]c(=O)n2C)n1CCCc1ccccc1	0	-2	35*	-8	0%	6
COc1ccc(NC(=O)/C(C#N)=C/c2c(C)nn(-c3ccc(F)cc3)c2Cl)cc1OC	0	-3	-17	14	2%	-5
COc1ccc(C(=O)NCc2ccccc2CN2CCCC2)cc1S(=O)(=O)N1CCOCC1	-17	0	45*	-23	0%	-7
COc1cc2c(c(O)c1OC)-c1c(cc(OC)c(OC)c1OC)C[C@@H](C)[C@@H](C)C2	-5	0	5	-5	-1%	-3
CCOc1cc(/C=C2\SC(=S)N(C(C(=O)O)c3ccccc3)C2=O)ccc1O (stereo not drawn)	-20	0	-8	12	1%	-11
CN(CC(=O)Nc1cccc(S(=O)(=O)N(C)C)c1)Cc1ccccc1	-8	-1	33*	-28	0%	-1
O=Cc1cn(CC(=O)N2CCOCC2)c2ccccc12	1	0	10	19	0%	1
Cc1cc(NC(=O)Cn2ccsc2=N)c([N+](=O)[O-])cc1C	7	0	22	-19	0%	-7
O=C(Cc1cccs1)Nc1ccc(NC(=O)c2ccco2)cc1	1	0	31*	-11	.	2
Cc1cc(C)n(CC(=O)c2ccc(Cl)cc2)n1	2	0	12	39*	0%	4
COC(=O)c1sc(=S)n(-c2ccccc2OC)c1N	-2	0	0	31*	0%	-1
O=C1C=C(c2cccc3c2sc2ccccc23)C[C@@H](c2ccc(Cl)cc2)C1	-4	-1	11	33*	-1%	-3
FC(F)(F)c1cccc(CN2CCN(c3ncccn3)CC2)c1	?	.	.	.	.	48*
Nc1ccn(CC(=O)NCc2ccc3c(c2)OCO3)c(=O)n1	-15	0	0	-12	0%	-3
Cc1ccc(C)c(OCCC(=O)NNC(=O)c2ccncc2)c1	-15	-1	43*	0	0%	-2
O=C(NNc1nc2c(F)cc(F)cc2s1)C1=COCCO1	-1	-1	39*	2	0%	0
